Our source for the AC50 and outcome values is PubChem BioAssay (EPA / NIEHS).

Values joined by “and” are separate entries in the source; they are usually repeats but may differ in a detail not shown here. Equal entries are not always repeated. Inconclusive results are not listed. A structure can be active in one record and inactive in another. Active and inactive are the calls of the source. Rule for the calls: active = hit-call score of the fitted dose curve at least 0.9, where 1 is the maximum; inconclusive = response in the unintended direction; inactive = score below 0.9.

Assay [1] in a line: STM_H9_NormalizedViability: Cytotoxicity Assessment at 120 hours in the Stemina devTOX quickPredict H9 human embryonic stem cell (hESC)-based Assay (AID 2283784). The essentials:
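Pluripotent H9 hESCs were exposed, with chemical and media replaced every 24 h. Viability was read by CellTiter-Fluor fluorescence, background-corrected and normalized to the 0.1% DMSO neutral control per plate. Loss of signal was fitted.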

Assay [2] deals with turtle Androgen Receptor (AR), gene 101947425. In words: ATG_trAR_XSP1: Attagene TRANS-FACTORIAL Multi-Species (XSP1) HepG2 Assay for turtle Androgen Receptor (AR) (AID 2283786). In outline: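 HepG2 cells transiently transfected with a turtle AR–GAL4 chimera and GAL4-UAS reporter, co-treated with 3 nM 6-alpha-fluorotestosterone for partial stimulation. Reporter mRNA is quantified at 24 h by RT-PCR and capillary electrophoresis, gain-of-signal versus DMSO.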

Assay [3] in a line: ACEA_ER_AUC_viability: ACEA Biosciences xCELLigence Real-Time Cell Analysis on Estrogen Receptor Agonism for Viability (AID 2283782).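 Note: continuous compound exposure with impedance area under curve over 80 h; hit means loss of impedance signal meaning reduced cell growth or viability.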 In outline: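 T47D cells preconditioned in phenol red-free RPMI with charcoal-stripped FBS, then dosed with 8-point 1:4 series from 100 uM (up to 0.5% DMSO). Impedance monitored up to ~80 h; area-under-curve loss versus DMSO taken as viability.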

In assay [4] the target is AR (gene 367) (UniProt P10275). In words: ACEA_AR_antagonist_80hr: ACEA Biosciences xCELLigence Real-Time Cell Analysis on Androgen Receptor Antagonism for Proliferation (AID 2283787).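 Note: 22Rv1 human prostate cancer cells with growth followed by electrical impedance; hits lower the impedance growth signal relative to DMSO.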 In outline: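 22Rv1 cells in assay medium, growth tracked by electrical impedance; compounds eight-point 1:4 dilutions from 100 uM final, duplicate plates. Endpoint at 80 h; loss of signal versus DMSO.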
AR (gene 367), sequence (P10275 whole entry, looked up): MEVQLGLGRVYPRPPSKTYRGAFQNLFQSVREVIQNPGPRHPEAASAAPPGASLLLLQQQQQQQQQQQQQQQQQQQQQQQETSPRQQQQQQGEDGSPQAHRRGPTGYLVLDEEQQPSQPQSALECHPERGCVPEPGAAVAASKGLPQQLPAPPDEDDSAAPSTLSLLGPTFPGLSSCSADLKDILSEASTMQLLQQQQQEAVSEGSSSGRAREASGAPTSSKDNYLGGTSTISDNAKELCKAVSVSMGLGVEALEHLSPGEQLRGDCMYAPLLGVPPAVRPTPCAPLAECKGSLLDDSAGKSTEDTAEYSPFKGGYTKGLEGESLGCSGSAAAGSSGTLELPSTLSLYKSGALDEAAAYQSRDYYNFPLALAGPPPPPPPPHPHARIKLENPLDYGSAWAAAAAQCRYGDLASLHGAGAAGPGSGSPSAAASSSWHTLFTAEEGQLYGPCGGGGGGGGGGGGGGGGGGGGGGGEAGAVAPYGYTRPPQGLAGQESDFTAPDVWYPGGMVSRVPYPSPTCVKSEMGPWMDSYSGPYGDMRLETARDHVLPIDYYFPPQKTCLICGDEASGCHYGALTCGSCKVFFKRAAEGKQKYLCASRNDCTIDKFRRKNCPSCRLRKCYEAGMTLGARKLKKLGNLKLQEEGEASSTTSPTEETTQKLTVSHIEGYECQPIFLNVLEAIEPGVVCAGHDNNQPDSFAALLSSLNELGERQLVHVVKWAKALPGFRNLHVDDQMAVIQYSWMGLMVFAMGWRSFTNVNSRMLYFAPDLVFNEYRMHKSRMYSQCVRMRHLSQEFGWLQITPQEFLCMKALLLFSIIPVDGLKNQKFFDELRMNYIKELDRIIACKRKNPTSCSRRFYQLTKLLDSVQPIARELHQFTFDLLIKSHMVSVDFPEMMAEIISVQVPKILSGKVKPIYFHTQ

The target of assay [5] is AR (gene 367) (UniProt P10275). The assay can be described thus: ACEA_AR_agonist_80hr: ACEA Biosciences xCELLigence Real-Time Cell Analysis on Androgen Receptor Agonism for Proliferation (AID 2283783).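 Note: hits increase impedance growth signal above DMSO baseline.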 In outline: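 Proliferation of 22Rv1 prostate cancer cells tracked by electrical impedance, endpoint taken at 80 hours after dosing. Eight-point 1:4 dilutions from 100 uM maximum final, duplicate; testosterone and MG132 as positive controls, assay media as negative.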

A short description of assay [6]: ATG_M_06_XSP1: Attagene TRANS-FACTORIAL Multi-Species (XSP1) HepG2 Assay for M06 Transcription Factor (Internal Marker) (AID 2283790). The essentials: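 Transfected HepG2 multi-reporter system treated 24 h in the presence of 3 nM 6-alpha-fluorotestosterone. The M06 internal marker transcript was quantified by RT-PCR with capillary electrophoresis as a background control, and gain of signal was scored versus DMSO.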

Assay [7] in a line: ATG_M_61_XSP1: Attagene TRANS-FACTORIAL Multi-Species (XSP1) HepG2 Assay for M61 Transcription Factor (Internal Marker) (AID 2283797). In outline:
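HepG2 cells transiently transfected with multiplexed GAL4-driven reporter units, dosed 24 h with 3 nM 6-alpha-fluorotestosterone present. Reporter mRNA quantified by RT-PCR, 6-FAM labelling, HpaI digestion and capillary electrophoresis; internal-marker background control, gain of signal versus DMSO.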

In assay [8] the test system is zebrafish Peroxisome Proliferator-activated Receptor gamma (PPARg), gene 557037. The assay can be described thus: ATG_zfPPARg_XSP1: Attagene TRANS-FACTORIAL Multi-Species (XSP1) HepG2 Assay for zebrafish Peroxisome Proliferator-activated Receptor gamma (PPARg) (AID 2283801). The essentials:
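HepG2 cells transiently transfected with GAL4-UAS reporter units including a zebrafish PPARg–GAL4 chimera, dosed 24 h with 3 nM 6-alpha-fluorotestosterone present. Reporter mRNA quantified by RT-PCR, FAM labelling, HpaI digestion and capillary electrophoresis; induction versus DMSO.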

The target in assay [9] is Nuclear receptor subfamily 1 group I member 2 (Mus musculus) (UniProt O54915). In words: ATG_mPXR_XSP1: Attagene TRANS-FACTORIAL Multi-Species (XSP1) HepG2 Assay for mouse Pregnane X Receptor (PXR) (AID 2283803). The essentials:
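Transiently transfected HepG2 cells expressing a receptor-Gal4 chimera drive a GAL4-UAS reporter; 3 nM 6-alpha-fluorotestosterone included. Reporter mRNA read 24 h post-dose by RT-PCR and capillary electrophoresis; gain of signal relative to DMSO.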

Assay [10] has as its target frog Thyroid hormone Receptor alpha (TRa), thra-a (gene 397942) (UniProt P15204). In words: ATG_frTRa_XSP1: Attagene TRANS-FACTORIAL Multi-Species (XSP1) HepG2 Assay for frog Thyroid hormone Receptor alpha (TRa) (AID 2283804). In outline:
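HepG2 cells transiently transfected with frog TRa-GAL4 chimeric reporter units, dosed 24 hr with 3 nM 6-alpha-fluorotestosterone present; reporter mRNA quantified by RT-PCR, fluorescent labelling and capillary electrophoresis, gain of signal versus DMSO.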

Assay [11] deals with human Thyroid hormone Receptor alpha (TRa), THRA (gene 7067) (UniProt P10827). In words: ATG_hTRa_XSP1: Attagene TRANS-FACTORIAL Multi-Species (XSP1) HepG2 Assay for human Thyroid hormone Receptor alpha (TRa) (AID 2283805). The essentials:
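HepG2 cells transiently transfected with GAL4-UAS reporter units expressing chimeric NR-Gal4 proteins, dosed 24 hours with 3 nM 6-alpha-fluorotestosterone present. Reporter mRNA measured by RT-PCR and capillary electrophoresis; gain of signal fitted versus DMSO.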

Assay [12] has as its system turtle Thyroid Hormone Receptor, alpha (TRa), gene 101949057. In words: ATG_trTRa_XSP1: Attagene TRANS-FACTORIAL Multi-Species (XSP1) HepG2 Assay for turtle Thyroid Hormone Receptor, alpha (TRa) (AID 2283806). The essentials:
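HepG2 cells transiently transfected with GAL4-UAS reporter units and chimeric receptor-Gal4 constructs, with 3 nM 6-alpha-fluorotestosterone present. Reporter mRNA was quantified 24 h after dosing by RT-PCR, 6-FAM labelling and capillary electrophoresis; gain of signal versus DMSO.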

Assay [13] has as its target zebrafish Thyroid Hormone Receptor alpha (TRa), thraa (gene 30670) (UniProt Q98867). In words: ATG_zfTRa_XSP1: Attagene TRANS-FACTORIAL Multi-Species (XSP1) HepG2 Assay for zebrafish Thyroid Hormone Receptor alpha (TRa) (AID 2283807). In outline: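 HepG2 cells transiently transfected with GAL4-UAS reporter units including a zebrafish TRa–Gal4 chimera, dosed 24 h with 3 nM 6-alpha-fluorotestosterone present. Reporter mRNA quantified by RT-PCR and capillary electrophoresis; gain versus DMSO.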

Nuclear receptor subfamily 1 group I member 2 (Mus musculus), sequence (O54915 whole entry, looked up, the tested form may be a part): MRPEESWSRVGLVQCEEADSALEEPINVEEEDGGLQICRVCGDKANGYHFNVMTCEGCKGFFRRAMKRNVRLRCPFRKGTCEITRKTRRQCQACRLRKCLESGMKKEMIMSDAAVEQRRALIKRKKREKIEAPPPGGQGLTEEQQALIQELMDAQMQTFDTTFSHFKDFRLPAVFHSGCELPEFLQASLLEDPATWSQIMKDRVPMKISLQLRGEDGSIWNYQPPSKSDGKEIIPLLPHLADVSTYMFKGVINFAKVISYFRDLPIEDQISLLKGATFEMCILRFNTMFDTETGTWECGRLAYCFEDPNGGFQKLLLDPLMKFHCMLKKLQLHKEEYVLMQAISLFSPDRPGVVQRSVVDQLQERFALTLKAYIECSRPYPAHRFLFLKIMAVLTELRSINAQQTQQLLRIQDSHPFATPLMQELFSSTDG
frog Thyroid hormone Receptor alpha (TRa), thra-a (gene 397942), sequence (P15204 whole entry, looked up, the tested form may be a part): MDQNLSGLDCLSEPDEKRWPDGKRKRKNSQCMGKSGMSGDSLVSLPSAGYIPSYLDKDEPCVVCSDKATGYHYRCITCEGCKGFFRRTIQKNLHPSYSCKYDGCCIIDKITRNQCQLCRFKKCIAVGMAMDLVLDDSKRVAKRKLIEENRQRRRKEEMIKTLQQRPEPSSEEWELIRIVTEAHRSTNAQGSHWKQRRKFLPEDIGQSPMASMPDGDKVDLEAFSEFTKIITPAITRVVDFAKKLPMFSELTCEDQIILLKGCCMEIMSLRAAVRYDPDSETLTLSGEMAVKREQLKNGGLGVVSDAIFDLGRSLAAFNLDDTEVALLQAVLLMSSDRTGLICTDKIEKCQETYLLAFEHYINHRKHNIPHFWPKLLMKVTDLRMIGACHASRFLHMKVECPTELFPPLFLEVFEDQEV
human Thyroid hormone Receptor alpha (TRa), THRA (gene 7067), sequence (P10827 whole entry, looked up, the tested form may be a part): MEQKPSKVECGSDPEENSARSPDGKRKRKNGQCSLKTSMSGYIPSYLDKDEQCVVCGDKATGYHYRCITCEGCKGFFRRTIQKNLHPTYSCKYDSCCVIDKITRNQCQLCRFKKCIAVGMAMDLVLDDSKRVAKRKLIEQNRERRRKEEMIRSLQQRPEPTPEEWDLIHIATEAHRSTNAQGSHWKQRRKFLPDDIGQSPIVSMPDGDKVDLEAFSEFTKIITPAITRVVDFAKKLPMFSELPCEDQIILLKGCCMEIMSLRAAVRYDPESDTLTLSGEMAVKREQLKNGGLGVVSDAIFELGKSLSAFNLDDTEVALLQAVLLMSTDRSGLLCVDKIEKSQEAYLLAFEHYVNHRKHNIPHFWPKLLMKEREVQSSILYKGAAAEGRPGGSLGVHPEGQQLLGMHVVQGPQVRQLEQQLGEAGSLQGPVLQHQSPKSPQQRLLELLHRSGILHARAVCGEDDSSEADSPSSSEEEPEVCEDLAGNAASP
zebrafish Thyroid Hormone Receptor alpha (TRa), thraa (gene 30670), sequence (Q98867 whole entry, looked up, the tested form may be a part): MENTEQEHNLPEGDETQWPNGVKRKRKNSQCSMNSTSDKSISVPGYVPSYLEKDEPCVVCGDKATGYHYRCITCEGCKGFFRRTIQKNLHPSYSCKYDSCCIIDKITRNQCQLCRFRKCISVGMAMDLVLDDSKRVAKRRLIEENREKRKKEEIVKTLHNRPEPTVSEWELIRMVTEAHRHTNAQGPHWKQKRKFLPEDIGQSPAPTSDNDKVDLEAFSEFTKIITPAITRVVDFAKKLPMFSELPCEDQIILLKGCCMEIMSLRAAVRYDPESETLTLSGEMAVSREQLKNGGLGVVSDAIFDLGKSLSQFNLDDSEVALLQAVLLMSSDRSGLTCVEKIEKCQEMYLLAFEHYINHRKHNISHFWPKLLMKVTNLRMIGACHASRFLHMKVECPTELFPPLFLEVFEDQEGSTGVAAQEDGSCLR

By AC50 is commonly meant the midpoint of the concentration-response curve, whichever way the signal moves. For the compound `Clc1ccc(C(c2ccccc2Cl)C(Cl)(Cl)Cl)cc1` (centres undefined), the concentration at half-maximal activity (AC50) in assay [1] is 88.7 µM (active).

Take `Oc1ccc(C(c2ccc(O)cc2)(C(F)(F)F)C(F)(F)F)cc1`: the outcome in [1] was inactive.

`C[C@]12CCC(=O)C=C1CC[C@@H]1[C@@H]2CC[C@]2(C)C(=O)CC[C@@H]12`: the half-maximal activity concentration (AC50) in [2] is 0.658 µM (active).

Regarding `C[C@]12CCC(=O)C=C1CC[C@@H]1[C@@H]2CC[C@@]2(C)[C@H]1CC[C@]2(C)O`, the concentration at half-maximal activity (AC50) in assay [2] was 0.0018 µM (active).

Consider `NS(=O)(=O)C(F)(F)C(F)(F)C(F)(F)C(F)(F)C(F)(F)C(F)(F)C(F)(F)C(F)(F)F`, for which the half-maximal activity concentration (AC50) in assay [3] is 77.8 µM (active) and 132 µM (active); in the assay with AR (gene 367) [4], 66.1 µM (active).

Consider `C=CC(=O)NCNC(=O)C=C`, for which the outcome in the assay with AR (gene 367) [5] and with AR (gene 367) [4] was inactive. Moreover, the AC50 in assay [1] was 50 µM (active).

As to `Cc1cc(O)ccc1Cl`, in assay [1], the outcome was inactive.

`Oc1c(Cl)c(Cl)c(Cl)c(Cl)c1Cl`: in [3], the AC50 is 77.9 µM (active) and the call was inactive.

As for `O=C(O)C(F)(F)C(F)(F)C(F)(F)C(F)(F)C(F)(F)C(F)(F)C(F)(F)C(F)(F)F`, in assay [3], the AC50 was 122 µM (active) and the compound was called inactive.

As to `CCCCCCOC(=O)c1ccccc1C(=O)OCCCCCC`, the call in [3] and in assay [1] was inactive.

Take `CCC(=O)O[C@H]1CC[C@H]2[C@@H]3CCC4=CC(=O)CC[C@]4(C)[C@H]3CC[C@]12C`: the concentration at half-maximal activity (AC50) in assay [3] was 92.4 µM (active) and 88.5 µM (active); with AR (gene 367) [5], 0.207 nM (active) and 0.285 nM (active) and 0.61 nM (active); in [1], 28.6 µM (active).

`CCCCCCCCOC(=O)c1ccccc1C(=O)OCCCCCCCC`: in the assay with AR (gene 367) [5], the compound was called inactive. Also, the half-maximal activity concentration (AC50) with AR (gene 367) [4] was 50 µM (active).

`CCNc1nc(NC(C)C)nc(SC)n1`: the call (with AR (gene 367) [5]; in [1]; with AR (gene 367) [4]) was inactive.

On to `COS(=O)(=O)OC`, for which the outcome in assay [1] was inactive.

For `CO/C=C(/C(=O)OC)c1ccccc1COc1cccc(C(F)(F)F)n1`, in assay [1], the outcome was inactive.

For `c1cc2ccc3cccc4ccc(c1)c2c34`, the result in assay [3] was inactive. The AC50 with AR (gene 367) [4] is 25.5 µM (active).

On to `CCSC(=O)N(CC)C1CCCCC1`, for which the result in assay [3] and in assay [1] was inactive.

Take `Cc1ccccc1CO[C@@H]1C[C@@]2(C(C)C)CC[C@]1(C)O2`: the values for the AC50 (in assay [3]; with AR (gene 367) [4]) were 74.9 µM (active) and 76.6 µM (active), respectively. In the assay with AR (gene 367) [5], the compound was classed as inactive.

As for `O=NN(c1ccccc1)c1ccccc1`, the outcome in [1] was inactive.

Regarding `CC(C)(O)C(=O)Nc1ccc([N+](=O)[O-])c(C(F)(F)F)c1`, the call (with AR (gene 367) [5]; in [6]; in assay [7]; in [8]; in assay [9]; in assay [10]) was inactive. The call in assay [13] was inactive. For the same compound, the concentration at half-maximal activity (AC50) is 50 µM (active) in [11] and 30.6 µM (active) in assay [12].

With `CCC(C)c1cc([N+](=O)[O-])cc([N+](=O)[O-])c1O` (centres undefined), the result in assay [1] was inactive.

On to `C=CC(N)=O`, for which the result in [1] was inactive.

For the compound `CCOCCOC(C)=O`, in [1], the result was inactive.

As for `C1CC2OC2CC1C1CO1` (centres undefined), in assay [1], the AC50 is 74.5 µM (active).

Take `O=C(NC(=O)c1c(F)cccc1F)Nc1cc(Cl)c(OC(F)(F)C(F)F)c(Cl)c1`: the compound was classed as inactive in the assay with AR (gene 367) [5]. Moreover, the concentration at half-maximal activity (AC50) with AR (gene 367) [4] is 50 µM (active).

Regarding `CC1=C2C[C@H]3[C@@H](CC=C4C[C@@H](O)CC[C@@]43C)[C@@H]2CC[C@]12O[C@@H]1C[C@H](C)CN[C@H]1[C@H]2C`, the outcome in assay [3] and in [1] was inactive. The AC50 with AR (gene 367) [4] is 80.8 µM (active).

Take `Clc1ccc(C(Cl)(Cl)Cl)cc1`: the AC50 in assay [1] is 83.6 µM (active).

Consider `O=C(N[C@H]1CN2CCC1CC2)c1cc2ccoc2cn1`, for which, in the assay with AR (gene 367) [5], the result was inactive. Besides, the concentration at half-maximal activity (AC50) with AR (gene 367) [4] was 33.1 µM (active).

With `ClC1=C(Cl)[C@]2(Cl)[C@@H]3[C@H]4C[C@H]([C@@H]5O[C@H]45)[C@@H]3[C@@]1(Cl)C2(Cl)Cl`, the call in assay [3] was inactive. Also, in [1], the concentration at half-maximal activity (AC50) is 88.1 µM (active).

With `CCCCCCCCCC[N+](C)(C)CCCCCCCCCC`, the AC50 in assay [3] is 5.4 µM (active); in assay [1], 2.5 µM (active).

As for `CCOC(=O)C(O)(c1ccc(Cl)cc1)c1ccc(Cl)cc1`, the results for the AC50 (in [3]; in the assay with AR (gene 367) [4]) were 81.3 µM (active) and 19.2 µM (active), respectively. The call with AR (gene 367) [5] was inactive.

`c1ccc(-c2ccccc2)cc1`: the compound was classed as inactive (in [3]; in the assay with AR (gene 367) [4]).
